The values that follow come from PubChem BioAssay AID743279 (National Center for Advancing Translational Sciences (NCATS), 2014).

Screen size: about 360,000 compounds; about 17,000 (4.7%) were called active. Another 5% or so got no clear call; they are omitted. What follows is part of a selection rich in actives, with near analogues and random picks from the rest. A number with no mark means an inactive call. No stated cut-off is given here; in the data, active means activity change below about -50%; inconclusive means mostly about -30% to -49%; inactive means weaker than that.
On the % scale 0 is the no-effect control and ±100 the full control effect.

A short description of this assay: qHTS for Inhibitors of Inflammasome Signaling: IL-1-beta AlphaLISA Primary Screen. The following applies: THP-1 LPS/ATP IL-1B secretion, 16 h; at 57.5 µM, stronger effect = lower value. An outline of the steps:
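Secreted IL-1B measured by AlphaLISA bead assay after 16 h compound exposure of THP-1 cells; compounds (final up to 57.5 uM) added 1 h before LPS (250 ng/mL) and ATP (1.25 mM) stimulation; lower signal means less secretion.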
Consider `Cc1cc(C(=O)NC2CCCc3c2cnn3-c2cccc(C)c2C)c(C)o1` (centres undefined), for which the activity change is -7.02%.

For the compound `COc1ccc(Cl)cc1C(=O)NNC(=S)NC(=O)/C=C/c1ccco1`, the activity change was 26.9%.

As to `O=C1CC(c2ccccc2)C(=O)N2C(=O)CC(c3ccccc3)C(=O)N12` (centres undefined), the activity change was -11.1%.

Turning to `Cc1cnc(NC(=O)c2ccccn2)s1`, the activity change was -99.9% (active).

Turning to `COC(C[C@H](O)CC(=O)[C@@H](C)OCc1ccccc1)OC`, the activity change is -16.6%.

For `COc1ccc(NC(=O)C2Cc3c(-c4ccc5c(c4)OCO5)ccnc3O2)cn1` (centres undefined), the activity change was 22.6%.

For the compound `CCOc1cc(-c2nc3cc(C)ccn3c2NCC2CCCO2)ccc1O` (centres undefined), the activity change was 2.58%.

With `O=C(COC(=O)c1cc(-c2cccs2)nn1-c1ccccc1)Nc1cc([N+](=O)[O-])ccc1Cl`, the activity change was 21.3%.

Regarding `CS(=O)(=O)N1CCCC(C(=O)Nc2ccccc2C(F)(F)F)C1` (centres undefined), the activity change is 8.14%.

Take `COc1ccc(CN(C)C(=O)Cc2c[nH]c3ccccc23)c(OC)c1OC`: the activity change is 5.58%.

On to `CC(C)(C)OC(=O)CNC(=O)c1[nH]cnc1C(=O)N[C@@H](Cc1ccccc1)C(=O)OCc1ccccc1`, for which the activity change is 52.8%.

Turning to `COc1cccc(CC2(CO)CCN(Cc3cnc(-c4cccc(C)c4)nc3)CC2)c1`, the activity change is -64.4% (active).

Take `CSc1nc(-c2ccccc2)nc(C(Cl)Cl)n1`: the activity change was -99.1% (active).

For the compound `Nc1ccc(C(=O)Nc2ccccc2N)cc1`, the activity change was -21%.

`CCNC(=O)C1(C)CCCN1C(=O)c1ccc(N(C)C)cc1` (centres undefined): the activity change is 15.5%.

Take `COc1ccc(CS(=O)/C(Cl)=C(/Cl)C(=O)Nc2ccc(OC)nc2)cc1` (centres undefined): the activity change was -105% (active).

As for `CC(C)(C)c1ccc(C(=O)NNC(=O)Cc2ccccc2)cc1`, the activity change was 0.0784%.

As to `CN1CCOC1c1ccc(C2OCCN2C)cc1` (centres undefined), the activity change was 5.1%.

For the compound `COc1cccc(-c2cc3nc(NCCOc4ccccc4Cl)n(C)c(=O)c3s2)c1`, the activity change is 33.6%.

On to `CC1(C(=O)NS(=O)(=O)c2ccc(Cl)cc2)CCN1C(=O)CC1CCCC1` (centres undefined), for which the activity change is 24.4%.

In the case of `CCOC(=O)c1cc(-c2sc(NC(=O)c3ccccc3)nc2C)n(CCO)n1`, the activity change was -3.33%.

On to `CCNC(=O)C1(C)CCCN(C(=O)c2ccc3ccccc3n2)C1` (centres undefined), for which the activity change is -16.3%.

As to `O=C(CN1C(=O)NC2(CCCCCC2)C1=O)NCc1ccc(F)cc1`, the activity change was -13.3%.

For `CCCS(=O)(=O)NC(=O)C1(C)CCCN(C(=O)c2cc(C)on2)C1` (centres undefined), the activity change is 19.3%.
